# In the library only some 4.1% were active in any assay of this set; here they are far more common.
# hcDAF-12 act: H. contortus DAF-12 nuclear receptor activators, primary screen, cell-based, luminescence, HEK293, lit1-tk-luc reporter; activation, % at 6.8 µM; hit rate 1.4% among 370,000; HEK293 hcDAF-12 lit1-tk-luc reporter; 0% DMSO, 100% Δ7-dafachronic acid;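 active = activation above the mean of all tested compounds plus 3 SD, cut at about 5.5% in these data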;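 note: 100% = response to 3 µM Δ7-dafachronic acid high control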
# ssDAF-12 act: S. stercoralis DAF-12 nuclear receptor activators, primary screen, cell-based, luminescence, HEK293, GRIP1 co-expression, lit1-tk-luc; AID 652126, 2013; hit rate 1% among 370,000; activation, % at 6.8 µM; Nuclear hormone receptor DAF-12 (Strongyloides stercoralis); HEK293 ssDAF-12/GRIP1 lit1-tk-luc reporter; % of 3 µM dafachronic acid response;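 active = activation above the mean over all tested compounds plus 3 SD, cut at about 0.9% in these data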;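 note: 0% = DMSO-only wells and 100% = 3 µM delta7-dafachronic acid wells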
# hgDAF-12 ag: H. glycines DAF-12 receptor agonists, primary screen, cell-based, luminescence, HEK293, GAL4 fusion, UAS-luciferase; Nuclear hormone receptor DAF-12 (Heterodera glycines), GAL4 fusion; HEK293 GAL4-hgDAF12 UAS-luciferase reporter, agonist luminescence; normalized to butyrate control; activation, % at 6.8 µM; hit rate 1.8% among 370,000; AID 687014, 2013;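 active = activation above a cutoff set at the mean of all screened compounds plus 3 SD, cut at about 10% in these data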;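 note: 0% = DMSO wells and 100% = sodium butyrate wells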
# DAX1 inh-1: DAX1 (NR0B1) inhibitors, primary screen, cell-based, HEK293, Gal4-DAX1, luciferase luminescence. Nuclear receptor subfamily 0 group B member 1 (Homo sapiens), P51843. HEK293 Gal4-DAX1 luciferase reporter. inhibition, % at 6.75 µM. hit rate 0.99% among 340,000. AID 504766, 2011;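 active = inhibition above the mean over all tested compounds plus 3 SD, cut at about 4.2% in these data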;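 note: 0% = DAX1-transfected cells with DMSO and 100% = empty-vector control cells with DMSO; inhibition shows as a rise in luminescence from relieved DAX1 repression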
# Target sequence (P51843 207-470 limits assumed): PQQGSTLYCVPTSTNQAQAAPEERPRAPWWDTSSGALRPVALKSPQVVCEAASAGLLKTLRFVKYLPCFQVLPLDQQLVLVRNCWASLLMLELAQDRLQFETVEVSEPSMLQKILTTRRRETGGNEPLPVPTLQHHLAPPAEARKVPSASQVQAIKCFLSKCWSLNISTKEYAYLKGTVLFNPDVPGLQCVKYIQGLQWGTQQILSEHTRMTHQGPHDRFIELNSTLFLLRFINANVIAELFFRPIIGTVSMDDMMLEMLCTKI
# DAX1 inh-2: DAX1 (NR0B1) inhibitors on StAR promoter, primary screen, cell-based, luminescence, SF-1 (NR5A1), full-length DAX-1; hit rate 1.1% among 370,000; inhibition, % at 6.8 µM; HEK293T StAR-luciferase reporter, SF-1/DAX-1 repression relief; AID 652010, 2013;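 active = inhibition above the mean over all tested compounds plus 3 SD, cut at about 3.6% in these data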;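 note: 0% = DAX-1 cells with DMSO and 100% = cells lacking DAX-1 with DMSO; higher inhibition means more luminescence from relief of DAX-1 repression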
# LXRb hcDAF ctr: LXR agonists, Gal4 luciferase reporter, confirmation, counter-screen for hcDAF-12 agonist project, cell-based, luminescence, HEK293, H. contortus campaign | 3,400 tested, under 10 active | shares compounds with hcDAF-12 act | activation, % at 6.8 µM | HEK293 Gal4-LXR tk-luc reporter, 24 h; normalized: DMSO 0%, positive control 100%;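 active = mean percent activation of the reporter above a cutoff set as the average over tested compounds plus their standard deviation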
# hcDAF12 ag: H. contortus DAF-12 receptor agonists, confirmation, cell-based, luminescence, HEK293, lit1-tk-luc, triplicate; shares compounds with hcDAF-12 act; hit rate 61% among 3,400; activation, % at 6.8 µM; AID 743032, 2013; HEK293 hcDAF-12 lit1-tk-luc reporter; % of Δ7-dafachronic acid response;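 active = mean activation across triplicate tests above the threshold derived from the earlier primary screen, cut at about 5.5% in these data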;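 note: 0% = DMSO only wells and 100% = 3 µM Δ7-dafachronic acid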
# * = called active by the depositor; / = no result shown.
SMILES,hcDAF-12 act,ssDAF-12 act,hgDAF-12 ag,DAX1 inh-1,DAX1 inh-2,LXRb hcDAF ctr,hcDAF12 ag
O=C(O)Cc1ccc2ccc3ccccc3c2c1,8.5*,0,1,/,0,0,5
Cc1cc(NC(=O)c2cccc(Br)c2)n[nH]1,1,-1,5,1,0,/,/
Cc1ccc(NN=C2c3ccccc3-c3ccccc32)cc1,11*,0,9,2,1,0,9.0*
O=C(Nc1ccc2[nH]ncc2c1)c1ccc(F)cc1,-1,-1,10,0,3,/,/
COc1ccc([C@H]2C[C@H](n3cc(-c4ccc(F)cc4)nn3)[C@@H](O)CN2C(=O)C2CCCCC2)cc1,-3,-2,-5,-1,-1,/,/
O=C(Nc1nc(-c2cccs2)cs1)c1ccc(Cl)cc1,-1,-1,1,-1,-1,/,/
CC(C)CCNC(=O)C(=O)NCCC1=CCCCC1,6.7*,0,4,-1,0,0,2
O=C(Cc1nc2ccccc2[nH]c1=O)c1ccccc1,8.1*,1.2*,11*,1,2,2,9.9*
Cc1cccnc1Nc1nc(-c2ccccc2)cs1,14*,1.7*,13*,4,3.7*,2,14*
COc1ccc(NC(=O)CC2SC(=N)N(c3ccccc3)C2=O)c(OC)c1 (stereo unspecified),-1,-2,1,0,0,/,/
c1ccc(CN=C2NN=C(c3cc4ccccc4o3)CS2)cc1,-1,-1,3,2,0,/,/
O=C(NCCc1ccccc1)OCc1cn(-c2cccc(F)c2F)nn1,0,0,2,/,1,/,/
Oc1cccc2ccc(/C=C/c3ccccc3Cl)nc12,7.1*,1,10,2,0,1,6.5*
CC(=O)Nc1cccc(N/C=C(\C=O)c2nc3ccccc3o2)c1,9.6*,1.0*,7,2,1,0,9.4*
CCn1c(=O)c(C(=O)Nc2ccc(C)cc2)c(O)c2ccccc21,8.7*,0,2,3,1,0,5
Cc1nn(-c2ccc(Cl)cc2)c(=O)c2ccccc12,7.2*,1.1*,9,2,3,1,9.9*
O=C1N2Cc3ccccc3C2CS(=O)(=O)N1C1CCCC1 (stereo unspecified),-2,-1,5,/,-1,/,/
O=CN1Cc2[nH]c3ccccc3c2N(c2ccc(Cl)cc2)C1=O,7.0*,1.1*,2,-1,0,0,3
CC1=NN(c2ccccc2)C(=O)C1c1ccccc1 (stereo unspecified),-2,-1,0,-1,-1,/,/
O=C(c1ccc(-c2ccc([N+](=O)[O-])cc2)o1)N1CCCCC1,8.4*,-1,17*,4,2,1,5
Cc1c(N2C(=O)/C(=C3/C(=O)N(C)c4ccccc43)SC2=S)c(=O)n(-c2ccccc2)n1C,1,-1,-2,1,1,/,/
CC(=O)c1cccc(NC(=O)c2cc(-c3ccc(F)cc3)on2)c1,0,0,4,0,0,/,/
Cn1c(CC(=O)Nc2ccccc2)cc2ccccc21,9.9*,1.0*,9,1,0,0,7.6*
C/C(=N\Nc1nc2ccccc2[nH]1)c1ccc(C)o1,7.5*,2.2*,8,0,1,0,8.6*
O=C(Nc1nnc(SCc2ccc(Cl)cc2)s1)c1ccco1,6.9*,1,4,0,0,0,0
SMILES,hcDAF-12 act,ssDAF-12 act,hgDAF-12 ag,DAX1 inh-1,DAX1 inh-2,LXRb hcDAF ctr,hcDAF12 ag
O=C(O)C(CO)N=Cc1c(O)c2ccccc2oc1=O (stereo unspecified),-1,-1,-1,1,0,/,/
Cc1cc(C)nc(NC(=S)N2CCN(c3ncc(C(F)(F)F)cc3Cl)CC2)c1,-3,-2,-1,/,/,/,/
Cn1c(C=O)c(-c2ccc3cc[nH]c3c2)c2ccccc21,7.7*,0,4,3,0,0,5
COC(=O)N1Cc2ccnnc2CC1c1ccccc1-c1ccc(F)cc1 (stereo unspecified),-2,0,-3,/,1,/,/
CN1CCc2c(sc(/N=C/c3c[nH]c4ccccc34)c2C#N)C1,8.7*,1,4,/,2,1,9.0*
Nc1nc2ncccn2c1-c1ccc(C(F)(F)F)cc1,6.9*,0,-2,/,-1,0,-1
c1ccc(-c2ccc(-c3ccccn3)nn2)nc1,6.9*,-1,7,/,3,1,8.7*
O=c1c2ccccc2cnn1Cc1n[nH]c(=S)n1-c1ccc(Cl)cc1,-1,-1,0,1,0,/,/
CCCCOc1ccc(-c2cc(C(=O)NNC(=S)NCC)c3ccccc3n2)cc1,/,/,/,-4,/,/,/
c1cncc(Nc2nc(-c3cccnc3)cs2)c1,7.2*,-1,7,2,-1,0,2
COC(=O)CSc1nnc(-c2n[nH]c3c2CCC3)n1N,0,-1,0,/,0,/,/
COc1ccc(C(=O)N2CCCCC2c2cc(C(=O)NCc3cccnc3)no2)cc1 (stereo unspecified),-1,-1,-3,/,0,/,/
CC(=O)C1=C(O)C(=O)OC1c1ccc(C)cc1 (stereo unspecified),-1,-1,-3,3,0,/,/
Cn1c(NC(=S)Nc2ccccc2)nc2ccccc21,7.9*,1,11*,0,2,1,5
CC(=O)Nc1ccc(NC(=O)C2CCN(S(C)(=O)=O)CC2)cc1,4,0,3,2,1,/,/
Cc1csc(SCC(=O)c2cc(C)n(Cc3cccs3)c2C)n1,-3,-2,-9,-4,-3,/,/
CC(=O)c1c(C)oc2c1cc(O)c1ccccc12,0,-1,0,1,0,/,/
CC(=O)c1sc(N/N=C/c2cccc(O)c2)nc1C,7.1*,0,12*,0,0,1,5
